Experimental data: PubChem BioAssay (NCI)
Compounds without any hit were thinned out: in the full panel of roughly 83,000, 20% have a hit.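 48-hour exposure, single concentration, 96-well plates; percent growth endpoint where 0 means no net growth. Active: below 10.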 Values without a mark were called inactive. Calls of active or inactive are those of the source.

The compounds below were run on 786-0 renal (assay: NCI-60 one-dose screen, 48 h (100 = growth as untreated, 0 = no growth, -100 = all killed)). Settings: 10 µM unless noted.
Work on COc1ccc(N2CCC(=O)NC2=S)cc1 yielded a growth of 104%.
Oc1c(Cl)cc(Cl)c2ccc(Cn3cc(-c4cc(F)cc(F)c4)nn3)nc12 was tested, and the growth was 95.6%.
CO/N=C(/C)c1ccc(NC(=O)CSc2nnc(-c3ccncc3)n2-c2ccccc2)cc1 was tested, and the growth was -43.1% (active).
O=C1c2cccnc2C(=O)c2c1c(C(=O)NCCn1ccnc1)c1ccccn21 showed a growth of 49%.
Work on O=C1NC(=O)c2c1c1c3ccccc3ccc1c1[nH]c3ccc(Br)cc3c21 yielded a growth of 30.7%.
For Cc1ccc(-c2nc3nc(-c4ccccc4)nc(N4CCNCC4)c3o2)cc1, the growth was -84.5% (active).
With CC(C)(C)n1cc(-c2ccnc(NCCNS(=O)(=O)c3cccc(F)c3)c2)c(-c2ccccc2)n1 the growth was 81.2%.
Work on Cc1c(-n2nnc(-c3nc4ccccc4s3)c2N)c(=O)n(-c2ccccc2)n1C yielded a growth of 107%.

Each compound was assayed on COLO 205 colon in the same assay as above. Settings: 10 µM unless noted.
Fc1ccc(-c2nn(-c3ccccc3)cc2-c2nc3ccccc3o2)cc1 was tested, and the growth was 140%.
With CCOC(=O)C(=Cc1cccc(Br)c1)C(=O)OCC the growth was 46.6%.
COc1cccc(NC(=O)Cn2cc(CN3CCN(c4ccnc5cc(Cl)ccc45)CC3)nn2)c1 gave a growth of 112%.
In the case of CCOC(=O)c1cc2c(=O)oc3ccccc3c2oc1=O, the growth was 129%.
Compound O=C(Nc1cc(Cl)ccc1O)c1ccc(Nc2ccnc(C(F)(F)F)c2)cc1 has a growth of 87.9%.
C=C(C)[C@@H]1CC[C@]2(C(=O)O)CC[C@]3(C)[C@H](CC[C@@H]4[C@@]5(C)C[C@@H](Cc6cn(CCO[C@@H]7O[C@H](COC(C)=O)[C@H](OC(C)=O)[C@H](OC(C)=O)[C@H]7OC(C)=O)nn6)[C@H](O)C(C)(C)[C@@H]5CC[C@]43C)[C@@H]12 was tested, and the growth was 96.5%.
CC(C)CCC[C@@H](C)[C@H]1CC[C@H]2[C@@H]3CC=C4C[C@@H](C(C(=O)O)C(=O)O)CC[C@]4(C)[C@H]3CC[C@]12C was tested, and the growth was -91.1% (active).
O=S(=O)(Nc1ccc(Cl)cc1)c1ccc(-c2cnc(C3CC3)o2)cc1 was tested, and the growth was 9.01% (active).
With C#CCOc1ccc2ncnc(Nc3ccc(NC(=O)CCl)cc3)c2c1 the growth was -8.04% (active).
Compound CCOC(=O)C1=C(NC)OCC1=O has a growth of 112%.
For COC(=O)c1c2c(c(C)[n+]([O-])c1C)C(=O)C=C(NCc1ccc(Br)cc1)C2=O, the growth was -69.8% (active).
For CCN(CC)CCOc1ccc(-c2c(-c3ccccc3)c(=O)oc3ccccc23)cc1, the growth was 81.2%.
Nc1nc(=S)c2ncn(C3OC(COP(=O)(O)O)C(O)C3O)c2[nH]1 (centres undefined) was tested, and the growth was 24.7%.
Compound COc1ccc(/C=N/NC(=O)CCN2c3ccccc3Sc3ccccc32)cc1 has a growth of 88.5%.
For c1cnc2[nH]cc(-c3csc(-c4cn(CCCN5CCOCC5)c5ccccc45)n3)c2c1, the growth was 31.2%.
With S=C1CCSC(=S)N1CCCN1C(=S)CCSC1=S the growth was 64.2%.
COc1ccc(C(=O)Nc2ncc(Cc3ccc(F)cc3)s2)cc1 was tested, and the growth was -16.2% (active).
For C=C1C(=O)O[C@H]2[C@H]1CC/C(COC(=O)NCc1cc[nH]c1)=C\CC[C@@]1(C)O[C@@H]21, the growth was 31.2%.
In the case of CCNc1cc(-c2cccc(OC(F)(F)F)c2)nc2ccc(N3CCCC3)cc12, the growth was -65.9% (active).
For CCNc1nc(-c2ccc(Cl)c(OC)c2)c(-c2ccnc(NCCCNS(=O)(=O)c3ccc(Cl)cc3)n2)s1, the growth was 11.7%.
Work on Cc1nc2c(=O)[nH]c(SCC(=O)Nc3cccc(F)c3)nc2[nH]c1=O yielded a growth of 111%.
For Cc1ccc(-c2nc3nc(-c4ccc(F)cc4)nc(N4CCNCC4)c3o2)cc1, the growth was -78.1% (active).
Oc1c(Cl)cc(Cl)c2ccc(Cn3cc(-c4cc(C(F)(F)F)cc(C(F)(F)F)c4)nn3)nc12 gave a growth of 66.4%.
CC[C@@H](C(=O)[C@@H](C)[C@@H](O)[C@H](C)[C@@H]1O[C@@H]([C@@H](CC)C(=O)NCCc2ccc(F)cc2)CC[C@@H]1C)C1O[C@]2(C=CC(=O)[C@]3(CC[C@@](C)([C@H]4CC[C@](O)(CC)[C@H](C)O4)O3)O2)[C@H](C)C[C@@H]1C (some centres undefined) was tested, and the growth was 29.5%.
For c1cc2[nH]ncc2cc1-c1nc2ccc3[nH]ncc3c2c2c1CCCC2, the growth was 3.57% (active).
Compound C#CCOc1cccc(Nc2ncnc3c(NC(=O)C=C)cccc23)c1 has a growth of 26.3%.
N#Cc1cnc(NCCc2ccncc2)nc1-n1cnc2ccccc21 was tested, and the growth was 72.1%.
For CCOC(=O)c1c(NC(=O)c2ccc(C(C)C)cc2)sc2c(CN(C)C)c(O)ccc12, the growth was -24.5% (active).
COc1ccc(N2CCC(=O)NC2=S)cc1 gave a growth of 106%.
For Oc1c(Cl)cc(Cl)c2ccc(Cn3cc(-c4cc(F)cc(F)c4)nn3)nc12, the growth was 70.4%.
CO/N=C(/C)c1ccc(NC(=O)CSc2nnc(-c3ccncc3)n2-c2ccccc2)cc1 showed a growth of 104%.
In the case of O=C1c2cccnc2C(=O)c2c1c(C(=O)NCCn1ccnc1)c1ccccn21, the growth was -27.6% (active).
For O=C1NC(=O)c2c1c1c3ccccc3ccc1c1[nH]c3ccc(Br)cc3c21, the growth was 9.33% (active).
Cc1ccc(-c2nc3nc(-c4ccccc4)nc(N4CCNCC4)c3o2)cc1 was tested, and the growth was -92.4% (active).
Work on CC(C)(C)n1cc(-c2ccnc(NCCNS(=O)(=O)c3cccc(F)c3)c2)c(-c2ccccc2)n1 yielded a growth of 78.3%.
For Cc1c(-n2nnc(-c3nc4ccccc4s3)c2N)c(=O)n(-c2ccccc2)n1C, the growth was 104%.
